This is part of a sample that, as a whole, favours compounds with a hit. Of some 79,000 tested, about 15% had one in any assay. Calls of active or inactive are those of the source. Cut-off read from the data, not from the text of the source: active = growth inhibition above about 70%; inactive = the rest.
Experiments:
[1] = NCI Yeast Anticancer Drug Screen. Data for the rad52 strain (AID 147);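 note: 0% = growth of vehicle-treated control cultures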; conditions: S. cerevisiae rad52 mutant growth inhibition, active compounds read high
Method in brief: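 Vehicle-treated cultures served as the reference for growth inhibition of compound-exposed yeast bearing a DNA repair mutation.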

[2] = NCI Yeast Anticancer Drug Screen. Data for the wt1 strain (AID 149);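 note: 0% = growth of vehicle-treated wt1 cultures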; conditions: S. cerevisiae wt1 strain (SPY 50644) growth inhibition, active compounds read high
Method in brief: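 Measured: growth of wt1 yeast under compound versus vehicle treatment, reported as inhibition.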

[3] = NCI Yeast Anticancer Drug Screen. Data for the rad50EPP+ strain (AID 151);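 note: 0% = growth of vehicle-treated control cultures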; conditions: S. cerevisiae rad50 mutant strain, active compounds read high
Method in brief: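 In this screen, rad50EPP+ yeast were exposed to compounds. Growth inhibition was scored against vehicle-treated controls.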

[4] = NCI Yeast Anticancer Drug Screen. Data for the mgt1 strain (AID 153); conditions: S. cerevisiae mgt1 mutant growth inhibition, active compounds read high
Method in brief: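 mgt1 strain exposed; growth vs vehicle control recorded as inhibition.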

[5] = NCI Yeast Anticancer Drug Screen. Data for the rad50 strain (AID 155);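 note: 0% = growth of vehicle-only cultures of the same strain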; conditions: S. cerevisiae rad50 strain growth inhibition, active compounds read high
Method in brief: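 Growth of the mutant yeast was measured after compound exposure and referenced to vehicle-treated cultures.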

[6] = NCI Yeast Anticancer Drug Screen. Data for the mec2-1 strain (AID 157); conditions: S. cerevisiae mec2-1 strain, active compounds read high
Method in brief: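 Vehicle-treated cultures served as reference for growth inhibition of compound-exposed mec2-1 yeast.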

[7] = NCI Yeast Anticancer Drug Screen. Data for the rad14 strain (AID 159);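 note: 0% = growth of vehicle-treated control cultures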; conditions: S. cerevisiae rad14 strain growth inhibition, active compounds read high
Method in brief: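 Here, inhibition of yeast growth was measured after compound exposure, using a strain with a genetic defect in DNA damage repair and vehicle-treated cultures as the reference.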

[8] = at 5.0 µM (retest, dose inferred, filed as 0.5)
[9] = at 50.0 µM (retest, dose inferred, filed as 5.0)

Measured: growth inhibition

Cc1cc2c3ccccc3c3ccccc3c2nn1
inactive: [1]; at 1.2 µM 2% | [1]; at 3.7 µM 21% | [1]; at 11.0 µM 60% | [2]; at 1.2 µM -7% | [2]; at 3.7 µM -6% | [2]; at 11.0 µM -8% | [2]; at 33.0 µM -8% | [2]; at 100.0 µM -5% | [3]; at 1.2 µM 13% | [3]; at 3.7 µM 38% | [3]; at 11.0 µM 56% | [3]; at 33.0 µM 60% | [3]; at 100.0 µM 52% | [4]; at 1.2 µM -4% | [4]; at 3.7 µM -6% | [4]; at 11.0 µM -5% | [4]; at 33.0 µM -4% | [4]; at 100.0 µM -6% | [5]; at 1.2 µM 5% | [5]; at 3.7 µM 25% | [5]; [8] 2% | [6]; at 1.2 µM 2% | [6]; at 3.7 µM 0% | [6]; [8] -46% | [6]; at 11.0 µM 10% | [6]; at 33.0 µM 7% | [6]; [9] -15% | [6]; at 50.0 µM 21.8% | [6]; at 100.0 µM 12% | [7]; at 1.2 µM 3% | [7]; at 3.7 µM 8% | [7]; at 11.0 µM 15% | [7]; at 33.0 µM 15% | [7]; at 100.0 µM 15%
active: [1]; at 33.0 µM 74% | [1]; at 100.0 µM 80% | [5]; at 11.0 µM 72% | [5]; at 33.0 µM 83% | [5]; [9] 77% | [5]; at 50.0 µM 94.7% | [5]; at 100.0 µM 79%

Reference: PubChem BioAssay (NCI)
